The text below walks through data of PubChem BioAssay (NCI).

This is part of a sample that, as a whole, favours compounds with a hit. Of some 83,000 tested, about 20% had one in any assay.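 Each cell line was grown in a 96-well plate and treated with one concentration of compound for 48 hours. Values below 10 were considered active.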 Values without a mark were called inactive. The source made the active and inactive calls.

This test relates to OVCAR-5 ovarian. The test can be described thus: NCI-60 one-dose screen, 48 h (100 = growth as untreated, 0 = no growth, -100 = all killed). The following applies: 10 µM unless noted. As for the experimental part: Growth inhibition of the OVCAR-5 human tumor cell line is measured as a screen for anti-cancer activity. Cells are grown in 96 well plates and exposed to the test compound for 48 hours. Compounds are tested at a single concentration, which is 10^-5 M for most compounds. The reported endpoint is percent growth (GI% or GIPRCNT), where numbers from 0 - 100% represent growth inhibition, and numbers from -100% - 0 represent cell death. For example, a value of 40 represents 60% growth inhibition. A value of 0 means no net growth occurred over the course of the experiment. A value of -40 indicates 40% of cells at the beginning of the experiment died by the end of the experiment. A value of -100 means all cells are dead at the end of the experiment.
NCI-60 Human Tumor Cell Lines Screen was performed using the standard one-dose NCI protocol, which is described in more detail at https://dtp.cancer.gov/discovery_development/nci-60/default.htm.
Compounds with GIPRCNT values below 10 were considered active. Activity score was based on GIPRCNT using the following formula: […]
Score is 0 for GIPRCNT values of 100 or above, 50 for GIPRCNT values of 0, and 100 for GIPRCNT values of -100.
Take `O=C1NC(=Nc2ccc(Cl)cc2)S/C1=C\c1cn(-c2ccccc2)nc1-c1ccccc1`: the growth is 98.6%.

For `N#Cc1c(-c2cccc(Cl)c2)cc(-c2cccc(F)c2)[nH]c1=O`, the growth is 95.8%.

`O=C(Nc1ccc(Nc2ccncc2)cc1)c1ccc(C(=O)Nc2ccc(Nc3ccncc3)cc2)cc1`: the growth was 51.1%.

Take `COc1ccc(-c2nc(SCCC(C)C)nc(N/N=C\c3cccc([N+](=O)[O-])c3)c2C#N)cc1`: the growth was 38.4%.

For `COc1cc(C2CC(c3ccc(Nc4ccnc5cc(Cl)ccc45)cc3)=NN2C=O)cc(OC)c1OC` (stereo not given), the growth was 109%.

Regarding `Cc1ccc(-n2c(-c3ccccc3)c(-c3ccccc3)c3c(SCC(=O)n4[nH]c(N)cc4=O)ncnc32)cc1`, the growth is 101%.

On to `COc1ccccc1N1C(=O)/C(=C/C2=Cc3ccccc3OC2)SC1=S`, for which the growth was 99.2%.

On to `O=c1c2c3c(sc2nc(N/N=C/c2ccc(Br)cc2)n1Cc1ccccc1)CCCC3`, for which the growth is 78.3%.

For the compound `COC(=O)[C@]12CC[C@@H](C)[C@H](C)[C@@H]1C1=CC[C@@H]3[C@@]4(C)C(C=O)=C[C@@](C)(CO)[C@@H]4[C@H](O)C[C@@]3(C)[C@]1(C)CC2`, the growth was -19.7% (active).

As to `COc1cc2nc(Cl)nc(Nc3ccc(S(=O)(=O)Nc4nccs4)cc3)c2cc1OC`, the growth is 111%.

With `COc1cc(/C=C/C(=O)c2c(C)nc3ccccc3c2C)ccc1OCCCN1CCN(C(=O)c2ccco2)CC1`, the growth is 95.5%.

Take `CC1(C)CC(=O)C2=C(C1)N(c1ccc(OC(F)(F)F)cc1)C(N)=C(C#N)C2c1ccc(Cl)cc1` (stereo not given): the growth is 91%.

For `CCCCCCCC/C=C\CCCCCCCCOc1ccccc1CC(=O)NCC[N+](C)(C)C`, the growth was 25%.

On to `COc1cccc(C(=O)NCCCNc2cc(-c3cn(-c4ccccc4)nc3-c3cccc(OC)c3)ccn2)c1`, for which the growth was 82.1%.

On to `CC1CC2Oc3ccc(Cl)cc3C(=O)N2O1` (stereo not given), for which the growth was 98.7%.

As for `C=CCn1c(C)nc2cc(Nc3nc(Cl)nc4ccccc34)ccc21`, the growth was 99.8%.

`Cn1c(=O)c2[nH]c(NN)nc2n(C)c1=O`: the growth is 115%.

`c1cc2ccc3cc2cc1CNCCOCCNCc1ccc2ccc(cc2c1)CNCCOCCNC3`: the growth is -16.8% (active).

Regarding `CNC(=O)CCN1CCN(CC/C=C2\c3ccccc3Sc3ccc(Cl)cc32)CC1`, the growth is 96.3%.

With `COC(=O)c1c2c(c[n+]([O-])c1C)C(=O)C=CC2=O`, the growth was 118%.

Take `c1ccc2c(c1)nc(CN1CCOCC1)n1cc(N3CCCC3)nc21`: the growth is 92.9%.

With `Cc1c(C(=O)N[C@@H](Cc2ccccc2)C(=O)C(=O)NCCc2ccccc2)[nH]c2ccccc2c1=O`, the growth was 102%.

Consider `O=C1CCc2c(sc3[nH]c(=S)n(-c4ccc(OC(F)(F)F)cc4)c(=O)c23)C1`, for which the growth is 55.7%.

Consider `COc1cccc(-c2nn(-c3ccccc3)cc2-c2ccnc(NCCNC(=O)Nc3ccccc3)c2)c1`, for which the growth was 92.4%.

Regarding `Cc1cc(C)c2c(-c3nnc(N)s3)cc(=O)oc2c1`, the growth is 103%.

Turning to `CN(C)CCNc1nc2ccccc2c2c1c1c(n2Cc2ccccc2)-c2ccccc2C1=O`, the growth is -74.7% (active).

In the case of `O=C(/C=C/c1ccc(Cl)nc1)c1ccc(Cl)cc1Cl`, the growth is 91.4%.

For the compound `N=C1CCC(=N)c2c1c(O)c1ccccc1c2O`, the growth is 124%.

For the compound `O=[N+]([O-])c1ccc(C2CC(c3ccccc3)=Nc3ccccc3S2)cc1` (stereo not given), the growth is 113%.

As for `OC(c1cccc(-n2ccc(C(F)(F)F)n2)c1)c1cnccc1NC1CCCCCC1` (stereo not given), the growth was 15.2%.

As for `N#C/C(=C/C=C/c1cccc(Cl)c1)S(=O)c1ccccc1` (stereo not given), the growth is -45.1% (active).

For the compound `CC1=CN2C(=O)C3C4=C(CCCC4)SC3N=C2CN1c1c(C)cccc1C` (stereo not given), the growth is 94%.

For `N#C/C(=C\c1ccc(Br)cc1)n1nnc2cc(F)c(F)cc21`, the growth is 3.24% (active).

`COC(=O)[C@]12CC[C@@H](C)[C@H](C)[C@@H]1C1=CC[C@@H]3[C@@]4(C)C(C=O)=C[C@@](C)(COC(=O)/C=C/c5ccccc5)[C@@H]4[C@H](O)C[C@@]3(C)[C@]1(C)CC2`: the growth was 7.64% (active).

Take `NCCCNc1nc2ccccc2c2c(=O)c3cccc(Cl)c3sc12`: the growth was 50%.

With `Cc1cc(C)c(-c2c(C)cc(C)cc2CBr)c(CBr)c1`, the growth was 97.1%.

For `COc1cc(C2CC(=O)Nc3c2c(C)nn3-c2nc3ccccc3[nH]2)cc2c1OCC(=O)N2` (stereo not given), the growth is 101%.

In the case of `Oc1c(CN2CCCC2)cc(COCc2ccc(Br)cc2)c2cccnc12`, the growth was 29.6%.

As to `O=c1cc(-c2ccc(Cl)cc2)[nH]c2ccccc12`, the growth is 91.7%.

On to `O=C(Nc1cccc(Cl)c1)c1cc(N=Nc2ccc([N+](=O)[O-])cc2Cl)ccc1O`, for which the growth was 112%.
